About 79,000 compounds went through this panel and 15% of them were active in at least one assay; those are over-represented in the sample as a whole. No stated cut-off is given here; in the data, active means growth inhibition above about 70%; inactive means the rest.
Columns and labels:
[1] = NCI Yeast Anticancer Drug Screen. Data for the rad50 strain (AID 155);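 further: 0% = growth of vehicle-only cultures of the same strain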; settings: S. cerevisiae rad50 strain growth inhibition, hits give high values; at 50.0 µM unless noted
In short: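 Readout: growth inhibition relative to vehicle-treated cultures. Compound exposure was carried out in a genetically defined yeast strain deficient in DNA damage repair.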

[2] = NCI Yeast Anticancer Drug Screen. Data for the mec2-1 strain (AID 157); settings: S. cerevisiae mec2-1 strain, hits give high values; at 50.0 µM unless noted
In short: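 Growth inhibition is read against vehicle-treated controls after compound exposure of the mec2-1 yeast strain, which is defective in DNA damage repair or cell cycle control.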

[3] = NCI Yeast Anticancer Drug Screen. Data for the sgs1 mgt1 strain (AID 161);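 further: 0% = growth of cultures given vehicle only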; settings: S. cerevisiae sgs1 mgt1 strain, hits give high values; at 50.0 µM unless noted
In short: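 This yeast growth screen uses a strain with defined DNA-repair lesions; compound-treated growth is compared with vehicle-treated growth.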

[4] = NCI Yeast Anticancer Drug Screen. Data for the cln2 rad14 strain (AID 165);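 further: 0% = growth equal to vehicle treated cultures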; settings: S. cerevisiae cln2 rad14 strain, hits give high values; at 50.0 µM unless noted
In short: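 Growth inhibition, relative to vehicle-treated controls, is the read-out. The test organism is a yeast strain with defined genetic alterations, cln2 rad14.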

[5] = NCI Yeast Anticancer Drug Screen. Data for the bub3 strain (AID 167); settings: S. cerevisiae bub3 mutant strain, hits give high values; at 50.0 µM unless noted
In short: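 Readout: yeast growth inhibition, expressed relative to vehicle-only wells. The test organism is a mutant strain from a panel with lesions in DNA repair or checkpoint genes.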

[6] = NCI Yeast Anticancer Drug Screen. Data for the mlh1 rad18 strain (AID 175); settings: S. cerevisiae mlh1 rad18 strain growth inhibition, hits give high values; at 50.0 µM unless noted
In short: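 Cells of a genetically altered yeast strain, deficient in DNA damage repair, were treated with compound. Their growth was then compared with that of vehicle-treated cultures to give inhibition.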

Measured: growth inhibition

CC(=O)OCC1OC(n2c(Br)nc3c(=O)[nH]c(N)nc32)C(OC(C)=O)C1OC(C)=O (configuration not stated)
inactive: [1] -1.5% | [2] 4.3% | [3] 0.8% | [4] -14.8% | [5] -10.2% | [6] 5.6%

CCCC(C)C(=O)OCc1ccccc1 (configuration not stated)
inactive: [1] 16.6% | [2] -9.5% | [3] 5.35% | [4] -13.7% | [5] 6.7% | [6] 5%

Cc1ccc([N+](=O)[O-])cc1N
inactive: [1] 31% | [2] 25.4% | [3] 4.15% | [4] 23.2% | [5] 17.1% | [6] 14.7%

O=[N+]([O-])c1ccccc1/C=C/c1ccccn1
inactive: [1] 2.4% | [2] 2.35% | [3] -3.55% | [4] 20% | [5] 41.3% | [6] 21.1%

CCCCC(Sc1nn(C2OC(COC(=O)c3ccccc3)C(OC(=O)c3ccccc3)C2OC(=O)c2ccccc2)c(=O)[nH]c1=O)C(=O)OCC (configuration not stated)
inactive: [1] -1.45% | [2] -10.6% | [3] -21.4% | [4] -33.4% | [5] -4.7% | [6] 7.45%

O=C(c1cccc(C(=O)N2CCOCC2)n1)N1CCOCC1
inactive: [1] -9.95% | [2] 17.1% | [3] -3.5% | [4] -19.4% | [5] 5.15% | [6] 7.15%

CCC[n+]1nc2ccccc2c(=Nc2ccccc2[N+](=O)[O-])[n-]1
inactive: [1] 8.65% | [2] 8.75% | [3] 2.75% | [4] 7.8% | [5] 12.3% | [6] 2.45%

C=C(C)C(=O)O[C@H]1[C@H]2[C@H](OC(=O)[C@H]2C)[C@H](O)[C@@H](C)[C@@H]2C=CC(=O)[C@]21C
inactive: [1] 31.3% | [2] 30.5% | [3] 69.8% | [4] 47.2% | [5] 57.4% | [6] -31.1%

COc1cc(CNc2nc3ccc(C(F)(F)F)cc3nc2-c2ccccc2)cc(OC)c1OC
inactive: [1] -14.3% | [2] -3.05% | [3] -28.4% | [4] -10.2% | [5] 2.25% | [6] -4.55%

CCOC(=O)c1c[nH]c2c(Cl)c(Cl)ccc2c1=O
inactive: [1] -4.65% | [2] -19.1% | [3] -1.1% | [4] 12.9% | [5] 9.25% | [6] -6.95%

O=S1(=O)OCCOS(=O)(=O)C1Cc1nc2ccccc2[nH]1
inactive: [1] 3.25% | [2] 15.8% | [3] 1.25% | [4] 56.9% | [5] -0.05% | [6] 37.1%

Cc1[nH]c2c(C)ccc(C)c2c(=O)c1Br
inactive: [1] -1.65% | [2] 10% | [3] -1% | [4] -16.7% | [5] -1.7% | [6] 3.2%

O=C1NC(=O)[C@@]2(CC[C@@H](O)C2)c2ccncc21
inactive: [1] 3.55% | [2] -42.6% | [3] -10.2% | [4] 16.4% | [5] -33.2% | [6] -86.5%

CC(=O)c1ccccc1OB(F)F
inactive: [1] 10.2% | [2] -11.2% | [3] 8.8% | [4] -4.45% | [5] 1.05% | [6] -11.9%

C=CCn1c(=O)c2ccccc2[n+]2c(C)c(C(=O)OCC)sc12
inactive: [1] -26.9% | [2] -16.2% | [3] -2.65% | [4] -14.5% | [5] 2.45% | [6] -19.6%

Cc1ccc2sccc(=O)c2c1
inactive: [1] 1.05% | [2] -2.1% | [3] -8.95% | [4] -12.8% | [5] -5.95% | [6] 7.6%

O/N=C/c1ccc(O)cc1
inactive: [1] -63.2% | [2] -21.1% | [3] -14.4% | [4] -19.6% | [5] 2.55% | [6] -28.9%

O=C(NSN1CCOCC1)c1ccccc1
inactive: [1] 38.8% | [2] 25.8% | [3] 30% | [4] -45.6% | [5] 2.5% | [6] 38%

CC(=O)OC1OC(COC(c2ccccc2)(c2ccccc2)c2ccccc2)C(OC(C)=O)C(OC(C)=O)C1OC(C)=O (configuration not stated)
inactive: [1] 12.8% | [2] -8.6% | [3] -6.15% | [4] 6.4% | [5] 1.7% | [6] 24.6%

CSC(=S)OC(C)CC(C)C (configuration not stated)
inactive: [1] 37.6% | [2] -3.95% | [3] 30.7% | [4] -12.1% | [5] 6.95% | [6] 25.5%

C[C@@]1([N+](=O)[O-])CC2CCC1C2 (some centres not stated)
inactive: [1] -3.9% | [2] -12.5% | [3] -16.4% | [4] -6.45% | [5] 2.55% | [6] -9.55%

O=C(NCc1ccco1)Nc1ccccc1C(F)(F)F
inactive: [1] 2.3% | [2] 0.2% | [3] 18.5% | [4] 19.6% | [5] 20.4% | [6] 17.1%
